According to the supplement of paper PMC4166925:
± gives the standard deviation of the averaged measurements. In all, about 33,000 sequences were measured (“E-score (dimensionless, -0.5 to 0.5)”: median about -0.049, highest 2% from about 0.37 on). For the sample, the highest values were picked, then their nearest neighbours and some sequences at random.

tested on: T1, PmTbr T-box DNA-binding domain (GST fusion); assay: PBM E-score of 8-mer (E-score (dimensionless, -0.5 to 0.5)); Tbr is Tbrain of the sea star Patiria miniata (Pm) or the sea urchin Strongylocentrotus purpuratus (Sp); higher = stronger binding preference; conditions: the construct has about 5 more residues each side
T1 sequence: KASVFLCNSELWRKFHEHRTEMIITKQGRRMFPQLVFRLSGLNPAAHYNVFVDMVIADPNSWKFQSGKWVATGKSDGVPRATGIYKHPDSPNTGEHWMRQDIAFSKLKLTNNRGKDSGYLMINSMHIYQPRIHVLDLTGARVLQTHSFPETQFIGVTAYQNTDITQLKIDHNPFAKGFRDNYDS
Summary of the method: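 Each ungapped 8-mer received an enrichment E-score from the Universal PBM Analysis Suite, averaged over duplicate arrays. The proteins were Tbr T-box DNA-binding domains, covering the whole T-box plus about five flanking residues, fused to GST and expressed in BL21 E. coli at 20 °C before glutathione affinity purification. Universal Agilent oligonucleotide arrays were made double-stranded by primer extension and incubated with 200 nM protein in PBS (pH 7.5). The arrays were then scanned and quantified, and every 8-mer was scored from probe intensities.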

Sequence | PBM E-score of 8-mer
ACAACACA | 0.347 ± 0.033
CGAATCAC | 0.124 ± 0.029
CTGGTGAC | 0.221 ± 0.045
ATAGTGTC | 0.335 ± 0.011
CAGCGGTA | -0.061 ± 0.018
TCGTGTCA | 0.305 ± 0.0037
CGCGAACA | 0.328 ± 0.007
GTGTGAGA | 0.4583 ± 0.0027
ACTTGGAA | -0.1519 ± 0.00037
AAGTTGGA | -0.0116 ± 0.045
GTGGCTCA | 0.0273 ± 0.048
AACAGTGC | 0.0577 ± 0.058
AATTGGAA | -0.0872 ± 0.056
GGTGCGAC | 0.462 ± 0.017
AGTTGTTA | 0.388 ± 0.011
CGCTTCAA | 0.0949 ± 0.078
ACAGGCTC | 0.0148 ± 0.018
AGTGAGAA | 0.421 ± 0.025
GGACACCC | 0.242 ± 0.037
AGGGTGTA | 0.317 ± 0.0034
AGTTCTTC | -0.293 ± 0.02
CGAGATCC | 0.0268 ± 0.01
CAGTGGTA | -0.0733 ± 0.022
GCGCGAAA | 0.4397 ± 0.0003
CAGGTGAC | 0.4485 ± 0.0027

Sequence | PBM E-score of 8-mer
CGTGACGA | 0.331 ± 0.031
CACCTGTC | 0.4274 ± 0.0023
GAAGGTGC | 0.439 ± 0.012
AAACATTC | -0.0525 ± 0.037
ACCACGCG | 0.1217 ± 0.0011
CGCTATAA | 0.164 ± 0.045
GTCGTCAC | 0.3318 ± 0.0028
AAGAAAAC | -0.0889 ± 0.032
GAACGACA | 0.106 ± 0.025
AATTCTAA | -0.128 ± 0.086
ACGATAAA | 0.122 ± 0.051
GAGTGTGA | 0.4754 ± 0.0017
AGTAGGTG | 0.4125 ± 0.00071
ACAGTGTA | 0.0105 ± 0.032
AGCACCGG | 0.0404 ± 0.045
CAGGTGTA | 0.3628 ± 0.0011
GTCACAGA | 0.0466 ± 0.051
TGCGTGAA | 0.3679 ± 0.0033
AATGATCG | -0.0804 ± 0.013
AGGTACCA | -0.0398 ± 0.018
CACCTCAA | 0.395 ± 0.022
CAAGCTCC | -0.181 ± 0.059
TCCCCAGA | -0.207 ± 0.12
AGGGGGAA | -0.14 ± 0.053
AGGGATAA | -0.203 ± 0.032

Sequence | PBM E-score of 8-mer
AAGTGCTC | 0.0187 ± 0.018
CCTCGCAC | 0.42 ± 0.014
CGACACCA | 0.414 ± 0.01
ATGAGCAC | -0.247 ± 0.061
GCGCGACA | 0.36 ± 0.023
TCGAAGCA | -0.141 ± 0.0046
ACGAGGTC | -0.113 ± 0.027
CCTTATGC | -0.139 ± 0.041
AGCTATAA | -0.182 ± 0.011
CGTGTTTA | 0.0204 ± 0.033
CACAGGTC | 0.15 ± 0.028
ACCCACAT | 0.203 ± 0.096
TCCTCACA | 0.3327 ± 0.0011
CCACTTCA | 0.13 ± 0.034
ACACCCTC | 0.429 ± 0.0062
GCGCAGAA | -0.0316 ± 0.067
CTTCGATA | -0.00351 ± 0.034
ATACTTAA | -0.187 ± 0.096
ACTCCTCG | 0.219 ± 0.032
AACACCCT | 0.433 ± 0.017
ATGGTTAC | -0.265 ± 0.029
CTGTTAAA | 0.23 ± 0.015
GTCGTTCA | 0.19 ± 0.052
CCGCATAG | -0.047 ± 0.042
CGCGAAAG | 0.3697 ± 0.0008

Sequence | PBM E-score of 8-mer
AAAGACGT | -0.108 ± 0.008
GATCACAA | 0.163 ± 0.045
ATTCACAC | 0.4763 ± 0.0034
TATGTCAA | 0.0912 ± 0.063
AACAGCCT | 0.145 ± 0.021
GCAGGTAA | -0.0867 ± 0.05
AGGTGTAT | 0.328 ± 0.0044
CCCCTCGG | -0.194 ± 0.016
AGTGACAG | 0.357 ± 0.0084
GACCTACA | -0.125 ± 0.019
CTCACCTA | 0.4081 ± 0.0035
AGAGTGAT | 0.239 ± 0.0043
GCCACTTA | 0.232 ± 0.021
GGGGGGCA | -0.327 ± 0.0093
GTCACAAA | 0.118 ± 0.066
GCTGACAC | 0.398 ± 0.013
CACCTATC | 0.399 ± 0.0088
ATGTGTGG | 0.3184 ± 0.0012
ATTATCAC | 0.38 ± 0.053
AAAACCTG | 0.191 ± 0.063
TATTCACA | 0.411 ± 0.029
GAAGATCC | -0.101 ± 0.034
CAACACTA | 0.323 ± 0.04
CCATCACG | 0.033 ± 0.018
GCTAACCC | 0.00156 ± 0.0032

Sequence | PBM E-score of 8-mer
GCTGTCAC | 0.3624 ± 0.0017
CGTCGACA | 0.26 ± 0.031
AAAACCTA | -0.209 ± 0.086
CGACTTGC | 0.161 ± 0.025
ACATTTCA | 0.125 ± 0.0075
GTGTTAAA | 0.429 ± 0.021
GGAGTGGA | -0.0457 ± 0.03
ACTCACAC | 0.4612 ± 0.00083
AAATAGGG | -0.0426 ± 0.12
CGTCACCC | 0.373 ± 0.021
AACACCGA | 0.234 ± 0.034
AAACCTTG | -0.132 ± 0.0072
CTAGCCAG | -0.185 ± 0.027
GAACACTC | 0.0811 ± 0.024
ATTAAGTC | -0.233 ± 0.059
ACTTAAAG | 0.0623 ± 0.041
AGGAGGTC | -0.247 ± 0.02
AGGTGCGG | 0.434 ± 0.011
AAATTAGC | 0.24 ± 0.01
ATGGCACC | 0.387 ± 0.011
GCTTGTAA | -0.0775 ± 0.029
AAAAGTGT | 0.413 ± 0.015
AGGTGAGC | 0.303 ± 0.042
CTGCCACA | 0.226 ± 0.014
AATTCGAC | -0.0254 ± 0.029

Sequence | PBM E-score of 8-mer
ACGATCTG | 0.189 ± 0.015
GGGCCTAA | -0.148 ± 0.024
ACCTACTG | 0.0087 ± 0.021
ACAATCTA | -0.0816 ± 0.0069
AAGGTTTC | 0.0322 ± 0.0076
ACTGTTAT | 0.0989 ± 0.046
ACAAGTGT | 0.391 ± 0.0052
ACGATGTG | 0.25 ± 0.067
AACACCCG | 0.428 ± 0.0098
AATGTCAG | 0.0135 ± 0.012
CGGAAGGA | -0.209 ± 0.012
CTGCTAAA | 0.21 ± 0.071
GCGGTTAC | -0.0207 ± 0.021
ACTCGCAT | -0.0149 ± 0.006
CCCAACAC | 0.385 ± 0.0085
CGGTGTTC | -0.0289 ± 0.062
TATTCGGA | -0.32 ± 0.033
AGGCCCTC | -0.448 ± 0.0054
ATAGTGTA | 0.0192 ± 0.0016
GCGACACA | 0.302 ± 0.022
CTGTCACC | 0.428 ± 0.013
GCAAGCCA | -0.221 ± 0.037
GAGTTGCC | 0.0293 ± 0.068
GATCGAAC | -0.0822 ± 0.031
AACACCGC | 0.287 ± 0.0081

Sequence | PBM E-score of 8-mer
ACCACCAT | 0.1243 ± 0.0012
ACAGGTCC | 0.0798 ± 0.068
AGCGAACG | 0.0481 ± 0.02
CAGGTAGC | -0.062 ± 0.011
AACCTTGG | -0.183 ± 0.041
ATGGCAGA | -0.0257 ± 0.063
AGGTCTGG | 0.0461 ± 0.012
TGACACCA | 0.427 ± 0.02
ACCACCAC | 0.0224 ± 0.049
CCATGAGC | -0.138 ± 0.16
AGCCACGG | -0.119 ± 0.013
CGTCACAC | 0.433 ± 0.017
AAGTGTAG | 0.147 ± 0.012
TGGTGACA | 0.409 ± 0.01
ACAGCCTC | -0.206 ± 0.14
AGATCGTA | 0.0776 ± 0.06
AAGTGTGA | 0.48967 ± 0.00029
ACCTTAAC | 0.0595 ± 0.0064
ACTGCTGG | -0.191 ± 0.0095
CAACACGC | 0.229 ± 0.019
CTATAGAA | -0.129 ± 0.058
CAGAAGCG | 0.103 ± 0.04
